The record followed here is PubChem BioAssay (Tox21).

A short description of assay [1]: cAMP Responsive Elements (CRE) small molecule antagonists, cell-based qHTS assay: qHTS cell viability counter screen (AID 2060913). Further: nearly all actives have a fitted effect of over 40% in size. The method, boiled down: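 HEK293T CRE-bla, 2,000 cells/well, 18 h preincubation; cpd in DMSO + NKH477 0.25 uM final, 3 h 37 C/5% CO2; LiveBLAzer 2 h RT, then CellTiter-Glo 30 min RT, luminescence.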
A general note: In qHTS, concentration-response curves come from the screen itself.

A short description of assay [2]: cAMP Responsive Elements (CRE) small molecule agonists, cell-based qHTS assay: qHTS cell viability counter screen (AID 2060914). Further: nearly all actives have a fitted effect of over 50% in size. Summed up: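 CRE-bla HEK293T cells in 10% dialyzed FBS medium were exposed to compounds for 3 h at 37C after 18 h plating. CellTiter-Glo was then added in the same wells, and luminescence was read after 30 min at room temperature.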

Where “and” joins values, the source holds several entries; their conditions need not be identical. Equal entries are not always repeated. Results filed as inconclusive are left out. Unmarked numbers belong to inactive results. Calls of active or inactive are those of the source. The call rests on the fitted dose curve; in most records, active means well fitted cell-killing curve with a large enough effect in the repeat runs; inconclusive means weak or mixed curves, or effect the other way; inactive means flat fitted curve, though single readings scatter.
On the % scale 0 is the no-effect control and ±100 the full control effect; potency means the concentration at half of the fitted maximal effect.

Regarding `CN(C)CCCSc1ccccc1NC(=O)/C=C/c1ccccc1`, the Potency result in assay [1] and in assay [2] was “inactive” throughout.

On to `Cc1cccc([N+](=O)[O-])c1C`, for which the Potency entry in assay [1] and in assay [2] was “inactive” in each case.

Turning to `CC1(C)[C@@H]2CC[C@@]1(C)C(=O)C2`, the Potency result in assay [1] and in assay [2] was “inactive” throughout.

For the compound `COC(=O)c1cccc(Cl)c1`, the Potency entry in assay [1] and in assay [2] was “inactive” throughout.

As to `c1coc(CNc2ncnc3nc[nH]c23)c1`, the Potency result in assay [1] and in assay [2] was “inactive” each time.

In the case of `CS(C)(=O)=O`, the Potency entry in assay [1] and in assay [2] was “inactive” each time.

`Fc1ccc(Br)cc1`: the Potency entry in assay [1] and in assay [2] was “inactive” each time.

In the case of `O=C(CCCCCCC(=O)Nc1ccccc1)NO`, the Potency result in assay [1] and in assay [2] was “inactive” each time.

On to `COc1ccccc1N1CCN(CCCCNC(=O)c2ccc(-c3ccc(C(C)=O)cc3)cc2)CC1`, for which the Potency result in assay [1] and in assay [2] was “inactive” throughout.

`CN(C)CC[C@@H](c1ccc(Cl)cc1)c1ccccn1`: the Potency entry in assay [1] and in assay [2] was “inactive” throughout.

Consider `CC1=NN(c2ccc(C(=O)O)cc2)C(=O)C1`, for which the Potency entry in assay [1] and in assay [2] was “inactive” throughout.

In the case of `[Cl][Bi]([Cl])([c]1ccccc1)([c]1ccccc1)[c]1ccccc1`, the values for the Potency in assay [1] and in assay [2] were 30.5 µM (active) and 43 µM (active), respectively.

For `Cn1cnc([N+](=O)[O-])c1Sc1ncnc2nc[nH]c12`, the Potency entry in assay [1] and in assay [2] was “inactive” each time.

For the compound `CCN(CC)CCOc1ccccc1C(=O)CCc1ccccc1`, the Potency entry in assay [1] and in assay [2] was “inactive” each time.

Consider `CCC(C)OC(=O)c1ccc(O)cc1` (stereo not drawn), for which the Potency entry in assay [1] and in assay [2] was “inactive” each time.

In the case of `CCCOc1ccc2c(c1)CC[C@@H]1[C@@H]2CC[C@]2(C)C(OC)CC[C@@H]12` (stereo partly drawn), the Potency result in assay [1] and in assay [2] was “inactive” in each case.

For the compound `Cc1ccc(C(=O)c2cc(O)c(O)c([N+](=O)[O-])c2)cc1`, the Potency result in assay [1] and in assay [2] was “inactive” each time.

As to `SC1CCCCC1`, the Potency result in assay [1] and in assay [2] was “inactive” in each case.

Take `c1ccc2ncccc2c1`: the Potency entry in assay [1] and in assay [2] was “inactive” each time.

For the compound `CC(=O)N[C@@H](CCC(N)=O)C(=O)O`, the Potency result in assay [1] and in assay [2] was “inactive” throughout.

In the case of `Cc1nc([N+](=O)[O-])cn1-c1ccc([N+](=O)[O-])cc1`, the Potency entry in assay [1] and in assay [2] was “inactive” throughout.

In the case of `CC1(C)[C@H](C(=O)O)N2C(=O)C[C@H]2S1(=O)=O`, the Potency result in assay [1] and in assay [2] was “inactive” each time.

As to `CCC(C)(CCC(C)C)C(=O)[O][Sn]([CH3])([CH3])[O]C(=O)C(C)(CC)CCC(C)C` (stereo not drawn), the Potency entry in assay [1] and in assay [2] was “inactive” throughout.

On to `CC1(C)S[C@@H]2[C@H](NC(=O)C(c3ccccc3)S(=O)(=O)O)C(=O)N2[C@H]1C(=O)O` (stereo partly drawn), for which the Potency result in assay [1] and in assay [2] was “inactive” throughout.

Consider `NC(=S)N/N=C/c1cccnc1`, for which the Potency entry in assay [1] and in assay [2] was “inactive” throughout.

With `CCN(CC)CCOCCOC(=O)C1(c2ccccc2)CCCC1`, the Potency entry in assay [1] and in assay [2] was “inactive” in each case.

On to `CN(C)CCN1C(=O)c2ccccc2N(C)c2ccccc21`, for which the Potency entry in assay [1] and in assay [2] was “inactive” in each case.

As to `C[C@H](CS)C(=O)N1CCC[C@H]1C(=O)O`, the Potency entry in assay [1] and in assay [2] was “inactive” each time.

On to `CC(=O)OCC(=O)[C@@]1(O)[C@H](OC(C)=O)C[C@H]2[C@@H]3CCC4=CC(=O)C=C[C@]4(C)[C@@]3(F)[C@@H](O)C[C@@]21C`, for which the Potency result in assay [1] and in assay [2] was “inactive” in each case.

Regarding `CCCCCCCCCCCCC`, the Potency result in assay [1] and in assay [2] was “inactive” throughout.

As for `Brc1ccc(Oc2ccc(Br)cc2)cc1`, the Potency entry in assay [1] and in assay [2] was “inactive” each time.

`O=C(C(Cl)Cl)N1CCOC12CCCCC2`: the Potency entry in assay [1] and in assay [2] was “inactive” each time.

Consider `CN(N=O)C(=O)N[C@@H]1[C@@H](O)[C@H](O)[C@@H](CO)O[C@@H]1O`, for which the Potency entry in assay [1] and in assay [2] was “inactive” in each case.

For the compound `CCCCCCCCCCCCI`, the Potency entry in assay [1] and in assay [2] was “inactive” throughout.

On to `CCc1ccc(Br)cc1`, for which the Potency entry in assay [1] and in assay [2] was “inactive” throughout.

On to `CCO[Si](C)(C)OCC`, for which the Potency result in assay [1] and in assay [2] was “inactive” throughout.

In the case of `C/C=C/c1ccc(O)c(OC)c1`, the Potency result in assay [1] and in assay [2] was “inactive” each time.

As to `CC(=O)Nc1ccc(O)cc1`, the Potency result in assay [1] and in assay [2] was “inactive” in each case.

As for `CC(C)C(=O)OCC(C)(C)C(O)C(C)C` (stereo not drawn), the Potency result in assay [1] and in assay [2] was “inactive” throughout.

For `C[C@H](CCC(=O)O)[C@H]1CC[C@H]2[C@@H]3C(=O)C[C@@H]4CC(=O)CC[C@]4(C)[C@H]3CC(=O)[C@]12C`, the Potency entry in assay [1] and in assay [2] was “inactive” each time.

Turning to `O=C1NS(=O)(=O)c2ccccc21`, the Potency result in assay [1] and in assay [2] was “inactive” each time.

Take `CCCCOCCOC(=O)c1cccnc1`: the Potency result in assay [1] and in assay [2] was “inactive” in each case.

In the case of `C/C(=C\c1ccc(C(=O)O)cc1)c1ccc2c(c1)C(C)(C)CCC2(C)C`, the Potency result in assay [1] and in assay [2] was “inactive” each time.

Consider `NC[C@H](O)c1ccc(O)c(O)c1`, for which the Potency entry in assay [1] and in assay [2] was “inactive” in each case.

On to `CCCCCCCCCCCCCCCC[N+](C)(C)Cc1ccccc1`, for which the Potency in assay [1] was 63.1 µM (active) and 49.4 µM (active) and 33.5 µM (active); in assay [2], 70.8 µM (active) and 44.1 µM (active) and 26.6 µM (active).

Turning to `CCCCCCC(=O)c1ccccc1`, the Potency entry in assay [1] and in assay [2] was “inactive” throughout.

As for `CC(=O)O[C@]1(C(C)=O)CC[C@H]2[C@@H]3C=C(C)C4=CC(=O)CC[C@]4(C)[C@H]3CC[C@@]21C`, the Potency result in assay [1] and in assay [2] was “inactive” throughout.

Consider `CC(CN(C)C)CN1c2ccccc2CCc2ccccc21` (stereo not drawn), for which the Potency entry in assay [1] and in assay [2] was “inactive” throughout.

For the compound `Cc1occc(=O)c1O`, the Potency entry in assay [1] and in assay [2] was “inactive” each time.

For the compound `CC1=CC[C@@H]2C[C@H]1C2(C)C`, the viability change, negative = cytotoxic in assay [1] was -0.978% [at 18.9 µM]. In assay [2], the activity change, negative = cytotoxicity was -0.0766% [at 18.9 µM].

For the compound `COc1cccc(N)c1`, the Potency entry in assay [1] and in assay [2] was “inactive” in each case.

Take `C/C=C(\C)C(=O)OC/C=C(\C)CCC=C(C)C`: the Potency entry in assay [1] and in assay [2] was “inactive” each time.

As for `CC(=O)C(C)=O`, the Potency entry in assay [1] and in assay [2] was “inactive” throughout.

Regarding `Cc1ccccc1C(=O)N1CC/C(=N\OS(=O)(=O)O)c2ccc(Cl)cc21`, the Potency entry in assay [1] and in assay [2] was “inactive” in each case.
